# What was measured:
# Assay in all cases: PBM binding z-score (relative to random genomic background probes); higher = stronger binding; sequences stand for … in GC…GCGATTGACAGCGTAGAATGAAGG
# [1] = tested on: PPARg:RXRa DBDmut IVT, anti-RXR (DBD mutation: RXRa K156A/R161A, NR concentration 270 nM, RXRa partner concentration 90 nM)
# In short: (§1)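 On custom Agilent 4×180K arrays, double-stranded probes with 34-nt variable regions carried direct-repeat seeds, single-nucleotide variants, half-site ablations or random human genomic background. Ligand-free nuclear receptor dimers were applied for 1 h, and binding was read with antibodies against each partner (one per run). Binding z-scores come from regression-normalized fluorescence, with the random background probes as reference.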
# [2] = tested on: PPARg:RXRa IVT, anti-PPARg (NR concentration 270 nM, RXRa partner concentration 90 nM)
# In short: as §1
# [3] = tested on: PPARg DBDmut:RXRa IVT, anti-PPARg (DBD mutation: PPARg1 K132A/R137A, NR concentration 270 nM, RXRa partner concentration 90 nM)
# In short: as §1
# [4] = tested on: PPARg DBDmut IVT, anti-PPARg (DBD mutation: PPARg1 K132A/R137A, NR concentration 270 nM)
# In short: as §1
# [5] = tested on: PPARg homodimer (NR concentration 180 nM)
# In short: as §1
# [6] = tested on: PXR:RXRa (NR concentration 270 nM, RXRa partner concentration 90 nM)
# In short: as §1
# [7] = tested on: PXR homodimer (NR concentration 270 nM)
# In short: as §1
# [8] = tested on: RARa:RXR (NR concentration 270 nM, RXRa partner concentration 90 nM)
# In short: as §1
# [9] = tested on: RARa homodimer (NR concentration 270 nM)
# In short: as §1
# [10] = tested on: RARb:RXRa (NR concentration 270 nM, RXRa partner concentration 90 nM)
# In short: as §1
# [11] = tested on: RARb homodimer (NR concentration 270 nM)
# In short: as §1
# [12] = tested on: RARg:RXRa (NR concentration 270 nM, RXRa partner concentration 90 nM)
# In short: as §1
# [13] = tested on: RARg homodimer (NR concentration 270 nM)
# In short: as §1
# [14] = tested on: RXRa DBDmut IVT, anti-RXR (DBD mutation: RXRa K156A/R161A, NR concentration 90 nM)
# In short: as §1
# [15] = tested on: RXRa homodimer (NR concentration 180 nM)
# In short: as §1
# [16] = tested on: THRa:RXRa (NR concentration 90 nM, RXRa partner concentration 90 nM)
# In short: as §1
# [17] = tested on: THRa homodimer (NR concentration 90 nM)
# In short: as §1
# [18] = tested on: VDR homodimer (NR concentration 270 nM)
# In short: as §1
Sequence,PBM binding z-score [1],PBM binding z-score [2],PBM binding z-score [3],PBM binding z-score [4],PBM binding z-score [5],PBM binding z-score [6],PBM binding z-score [7],PBM binding z-score [8],PBM binding z-score [9],PBM binding z-score [10],PBM binding z-score [11],PBM binding z-score [12],PBM binding z-score [13],PBM binding z-score [14],PBM binding z-score [15],PBM binding z-score [16],PBM binding z-score [17],PBM binding z-score [18]
GCTAGCAGGCCATTTGGGTCAATCAATGACGGGC,1.77,1.92,-1.29,-0.902,-0.569,0.511,0.261,0.95,-0.573,1.3,1.62,0.878,1.21,0.0646,0.805,1.87,0.12,-0.0302
CGGCAAAGTTCAACTAAGGTAACGTAAAGCACGC,0.283,1.29,-0.451,-0.173,3.39,5.43,2.72,3.93,0.447,5.16,4,5.78,6.69,4.36,5.14,5.16,1.33,3.51
AGATGTAGGTTACATCCGGGTCATTCAGGCTATG,7,7.07,0.707,1.29,1.58,3.72,2.06,3.68,-0.0966,2.24,2.87,3.6,2.14,0.74,3.33,3.72,2.08,2.53
ATCGAAAGGTCGTGGTGAGTATAGAGAAAGGGAA,1.03,2.12,1.47,1.03,1.89,3.3,0.954,3.84,1.77,4.27,2.85,4.45,3.8,1.52,4.79,2.82,0.58,1.23
ATATGTAGGTGATCGGGTCATTCAGTTTGCGCAT,7.23,7.11,1.94,2.7,1.86,3.27,6.72,2.77,0.81,2.01,2.55,2.48,1.78,1.09,2.44,2.91,2.14,3.46
TCGAGTAGGTTAGTCGGGGCATTCAACCAACATA,2.51,2.16,-0.398,-0.896,-0.069,0.309,-0.2,0.545,0.0845,0.517,0.661,0.183,0.0739,0.482,0.119,1.28,0.217,0.466
AGAACGAGGGCAATGAGTTGATAGAACGGGTGGC,3.29,2.76,0.559,-0.194,0.0958,1.47,4.31,0.324,-0.124,1.83,0.861,1.14,1.61,2.13,0.744,0.969,-0.182,2.82
ACTAGTAGTTGAGACGAGGGCAACCGATAGGTTG,-0.0209,0.386,-0.147,-0.849,-0.115,1.63,0.115,0.6,0.181,0.978,1.26,0.496,0.837,-0.186,0.422,2.71,-0.0205,0.686

# Reference: the supplement of paper PMC6555819
